About 83,000 compounds went through this panel and 20% of them were active in at least one assay; those are over-represented in the sample as a whole.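 Plates (96-well) were seeded with cells, treated with compound at one concentration, and incubated for 48 hours before percent growth was determined.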 Unmarked numbers belong to inactive results. The source made the active and inactive calls.

From PubChem BioAssay (NCI) come the findings set out here.

For the test, the system named is SR leukemia. Nature of the test: NCI-60 one-dose screen, 48 h (100 = growth as untreated, 0 = no growth, -100 = all killed). The conditions noted are these: 10 µM unless noted. As for the experimental part:
Growth inhibition of the SR human tumor cell line is measured as a screen for anti-cancer activity. Cells are grown in 96 well plates and exposed to the test compound for 48 hours. Compounds are tested at a single concentration, which is 10^-5 M for most compounds. The reported endpoint is percent growth (GI% or GIPRCNT), where numbers from 0 - 100% represent growth inhibition, and numbers from -100% - 0 represent cell death. For example, a value of 40 represents 60% growth inhibition. A value of 0 means no net growth occurred over the course of the experiment. A value of -40 indicates 40% of cells at the beginning of the experiment died by the end of the experiment. A value of -100 means all cells are dead at the end of the experiment.
NCI-60 Human Tumor Cell Lines Screen was performed using the standard one-dose NCI protocol, which is described in more detail at https://dtp.cancer.gov/discovery_development/nci-60/default.htm.
Compounds with GIPRCNT values below 10 were considered active. Activity score was based on GIPRCNT using the following formula: […]
Score is 0 for GIPRCNT values of 100 or above, 50 for GIPRCNT values of 0, and 100 for GIPRCNT values of -100.
For `COc1cc2c(-c3nc4cc(Cl)c(F)cc4s3)cc(=O)oc2c(C)c1OC`, the growth is -53.9% (active).

Consider `CCCCCCOc1ccc(/C=N/NC(N)=S)cc1`, for which the growth was 69.5%.

With `CCCCCCCCCCCCCCCCN=C(CC(=O)O)C(=O)O`, the growth was 65.6%.

Turning to `C/C(=N/N=C(N)N)c1ccc(N)cc1`, the growth is 49.3%.

Turning to `CN(C)c1ccc(/C=C(\C#N)c2nc3ccccc3c(=O)[nH]2)cc1`, the growth is 154%.

As for `CC[C@]1(O)CC2CN(CCc3c([nH]c4ccccc34)[C@@](C(=O)OC)(c3cc4c(cc3OC)N(C)[C@H]3[C@@](O)(C(=O)OC)[C@H](OC(C)=O)[C@]5(CC)C=CCN6CC[C@]43[C@@H]65)C2)C1` (stereo not given in full), the growth is 10.2%.

`N#Cc1c(N2CCOCC2)nc2sc3cc(Cl)ccc3n2c1=N`: the growth is 108%.

Regarding `OC(c1cc(C(F)(F)F)nc2c(C(F)(F)F)cccc12)C1CCCCN1` (stereo not given), the growth is 12.7%.

Take `C[n+]1ccc(C#N)c2ccccc21`: the growth was 67.5%.

`O=C(O)c1ccc(NC(=O)c2cccc(Nc3ccnc(C(F)(F)F)c3)c2)cc1`: the growth was 86.1%.

Consider `COc1ccc2[nH]cc(/C=C3/C(=O)Nc4ccc(Cl)cc43)c2c1`, for which the growth was 2.51% (active).

Regarding `O=C(CN1CCCCC1)Sc1nnc2sc3ccccc3n12`, the growth was 99.9%.

Consider `CC(CCC(=O)O)(NC(=O)c1ccc([N+](=O)[O-])cc1)C(=O)O` (stereo not given), for which the growth was 95.7%.

Take `CSc1nc2c(c(=O)n1C)C(c1ccccc1)C1=C(N2)/C(=C/c2ccccc2)CCC1` (stereo not given): the growth is -14.2% (active).

Turning to `COc1ccc(C2CC(c3cccc(Nc4ccnc5cc(Cl)ccc45)c3)=NN2C=O)cc1` (stereo not given), the growth was 6.76% (active).

With `O=C1NCN(CCO)CN1`, the growth is 122%.

Consider `COc1cccc(CCC2C(=O)CCCC2=O)c1`, for which the growth is 99.1%.

`N#Cc1cccc(/C=C(/C(=O)c2ccccc2)c2ccccc2)c1`: the growth was 3% (active).

In the case of `Fc1ccc(-c2nnc(-c3c(-c4ccc(F)cc4)nc4ncccn34)o2)cc1`, the growth was 90.8%.

`CCC(=O)Nc1ccccc1C#C/C=C\C#Cc1ccccc1C(F)(F)F`: the growth was 117%.

For the molecule `O=C(Nc1ccc(OCc2nnc(-c3ccccc3)o2)c(F)c1)Nc1ccc(Cl)c(C(F)(F)F)c1`, the growth is 0.0728% (active).

As for `O=C(/C=C/c1ccc(O)c(O)c1)N1CCN(c2ccc(Cl)cc2)CC1`, the growth was 26.6%.

With `COc1ccc2nc(NC(=O)c3cc(-c4ccc(F)cc4)n4nc(-c5ccccc5)cc4n3)sc2c1`, the growth was 77.5%.

Consider `c1ccc(-n2nnnc2-c2cccc3ccccc23)cc1`, for which the growth is 20.5%.

As to `COc1cc(C2CC(=O)Nc3c2cc(Br)c2ccccc32)cc(Br)c1OC` (stereo not given), the growth was -53.1% (active).

In the case of `CCCc1cc(=O)n2c(C(=O)Nc3ccccc3OC)c(C(=O)Nc3ccc(F)cc3)sc2n1`, the growth is 9.34% [30 µM] (active).

Turning to `CCc1[nH]nc(-c2ccc(OC)cc2)c1-c1ccccc1OCCN(CC)CC`, the growth was 62.7%.

On to `O=NC1CC=CCC1c1ccccc1` (stereo not given), for which the growth was 101%.

With `CCN1C[C@@H](C)n2c(c(O)c3c(=O)n(Cc4ccc(F)c(Cl)c4)nc(C(=O)NC)c32)C1=O`, the growth is 2.73% (active).

Consider `O=[N+]([O-])c1ccc(N/N=C/c2c(O)ccc3ccccc23)nc1`, for which the growth was 14.1%.

Consider `O=c1[nH]c(=O)n(C2CC(O)C(CO)O2)cc1C(F)(F)F` (stereo not given), for which the growth was -24.8% (active).

As to `Cc1cccc(Cl)c1NC(=O)c1ccc2nc(NC(=O)NC3CC(C)(C)NC(C)(C)C3)sc2c1`, the growth was 95.6%.

Take `CC/C=C\C=C/C(=O)N/C=C/CC1Cc2cccc(O)c2C(=O)O1` (stereo not given): the growth is -67.6% (active).

In the case of `C=CCCCCCCCCC(=O)[O][Sn]([CH2]CCC)([CH2]CCC)[CH2]CCC`, the growth is 8.68% (active).

Regarding `COc1ccc2[nH]cc(/C=C3/C(=O)Nc4ccc(F)cc43)c2c1`, the growth was 83.2%.

As for `O=C(NN(C(=O)c1ccccc1)c1cccs1)c1ccccc1`, the growth is 100%.

As to `O=C(CCc1nnc(SCc2ccccc2)s1)c1nc2ccccc2[nH]1`, the growth is 74.4%.

With `O=C(/C=C/c1ccccc1Cl)c1ccc(O)cc1`, the growth was 27.9%.

Regarding `N#CCCN(CCO)c1ccccc1`, the growth was 86.3%.

As for `c1cnc2ccc3ncccc3c2c1`, the growth is 82%.
